# Assay results published in PubChem BioAssay AID1159580 (chemical genetic matrix, 2015).
# Hit rate of the full screen: of about 5,500 compounds, about 2,000 (36%) were called active. About 18% were inconclusive and are not listed. This is one part of the list. A number with no mark means an inactive call. No stated cut-off is given here; in the data, active means normalized growth mostly below about 0.91 (no sharp cut-off); inconclusive means no clear call, values can overlap the other calls; inactive means mostly above about 0.92.
# Test: chemical genetic growth profiling, strain panel (AID 1159580);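 further: tested at 20 µM; growth read once vehicle control cultures reached saturation at 30 °C; 1 = growth at the plate median or of vehicle wells; lower values mean less growth of the strain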
# Settings: S. cerevisiae deletion strains, growth OD
smiles,measurement,setting,value
CC(C)Oc1ccc2c(=O)cc(-c3ccccc3)oc2c1,normalized growth,"locus YAL013W, strain DEP1, active compounds read low",0.892 (active)
same,normalized growth,"locus YAL021C, strain ccr4, active compounds read low",0.956
same,normalized growth,"locus YAL026C, strain drs2, active compounds read low",0.934
same,normalized growth,"locus YAL030W, strain snc1, active compounds read low",0.955
same,normalized growth,"locus YBL061C, strain skt5, active compounds read low",0.929
same,normalized growth,"locus YBR009C, strain hhf1, active compounds read low",0.952
same,normalized growth,"locus YBR021W, strain FUR4, active compounds read low",0.844 (active)
same,normalized growth,"locus YBR023C, strain chs3, active compounds read low",0.944
same,normalized growth,"locus YBR171W, strain sec66, active compounds read low",0.912
same,normalized growth,"locus YBR229C, strain ROT2, active compounds read low",0.915
same,normalized growth,"locus YBR231C, strain swc5, active compounds read low",0.937
same,normalized growth,"locus YBR279W, strain paf1, active compounds read low",0.963
same,normalized growth,"locus YCL011C, strain gbp2, active compounds read low",0.923
same,normalized growth,"locus YCL016C, strain dcc1, active compounds read low",0.94
same,normalized growth,"locus YCL029C, strain bik1, active compounds read low",0.88 (active)
same,normalized growth,"locus YCL061C, strain MRC1, active compounds read low",0.918 (active)
same,normalized growth,"locus YCL069W, strain vba3, active compounds read low",0.95
same,normalized growth,"locus YCR088W, strain abp1, active compounds read low",0.933
same,normalized growth,"locus YDL005C, strain med2, active compounds read low",0.96
same,normalized growth,"locus YDL035C, strain GPR1, active compounds read low",0.984
same,normalized growth,"locus YDL040C, strain nat1, active compounds read low",0.953
same,normalized growth,"locus YDL074C, strain BRE1, active compounds read low",0.871
same,normalized growth,"locus YDL101C, strain DUN1, active compounds read low",0.938
same,normalized growth,"locus YDL185W, strain tfp1, active compounds read low",0.423 (active)
same,normalized growth,"locus YDL192W, strain arf1, active compounds read low",0.884 (active)
same,normalized growth,"locus YDR001C, strain nth1, active compounds read low",0.943
same,normalized growth,"locus YDR069C, strain doa4, active compounds read low",0.972
same,normalized growth,"locus YDR101C, strain arx1, active compounds read low",0.906 (active)
same,normalized growth,"locus YDR137W, strain rgp1, active compounds read low",0.834 (active)
same,normalized growth,"locus YDR150W, strain NUM1, active compounds read low",0.937
same,normalized growth,"locus YDR159W, strain sac3, active compounds read low",0.919
same,normalized growth,"locus YDR162C, strain NBP2, active compounds read low",0.953
same,normalized growth,"locus YDR195W, strain ref2",1.03
same,normalized growth,"locus YDR297W, strain sur2, active compounds read low",0.95
same,normalized growth,"locus YDR318W, strain mcm21, active compounds read low",0.885 (active)
same,normalized growth,"locus YDR334W, strain swr1, active compounds read low",0.953
same,normalized growth,"locus YDR335W, strain msn5, active compounds read low",0.962
same,normalized growth,"locus YDR388W, active compounds read low",0.876 (active)
same,normalized growth,"locus YDR392W, strain spt3, active compounds read low",0.358 (active)
same,normalized growth,"locus YDR502C, strain sam2, active compounds read low",0.904 (active)
same,normalized growth,"locus YEL003W, strain gim4, active compounds read low",0.887 (active)
same,normalized growth,"locus YEL037C, strain rad23, active compounds read low",0.953
same,normalized growth,"locus YEL061C, strain CIN8 (second series), active compounds read low",0.916
same,normalized growth,"locus YEL061C, strain CIN8, active compounds read low",0.923 (active)
same,normalized growth,"locus YER015W, strain faa2, active compounds read low",0.962
same,normalized growth,"locus YER016W, strain bim1, active compounds read low",0.956
same,normalized growth,"locus YER110C, active compounds read low",0.886 (active)
same,normalized growth,"locus YER111C, strain swi4, active compounds read low",0.959
same,normalized growth,"locus YER155C, strain BEM2 (second series), active compounds read low",0.679 (active)
same,normalized growth,"locus YER155C, strain BEM2, active compounds read low",0.85 (active)
same,normalized growth,"locus YER167W, strain BCK2, active compounds read low",0.925
same,normalized growth,"locus YFR010W, strain ubp6, active compounds read low",0.936
same,normalized growth,"locus YGL078C, strain dbp3, active compounds read low",0.815 (active)
same,normalized growth,"locus YGL086W, strain mad1, active compounds read low",0.91 (active)
same,normalized growth,"locus YGL167C, strain pmr1, active compounds read low",0.946
same,normalized growth,"locus YGL173C, strain kem1, active compounds read low",0.943
same,normalized growth,"locus YGL227W, strain vid30, active compounds read low",0.905 (active)
same,normalized growth,"locus YGL240W, strain doc1, active compounds read low",0.901
same,normalized growth,"locus YGL248W, strain PDE1, active compounds read low",0.912
same,normalized growth,"locus YGL253W, strain hxk2, active compounds read low",0.926
same,normalized growth,"locus YGR078C, strain PAC10, active compounds read low",0.903
same,normalized growth,"locus YGR135W, strain pre9, active compounds read low",0.907
same,normalized growth,"locus YGR252W, strain gcn5, active compounds read low",0.827
same,normalized growth,"locus YHR013C, strain ard1, active compounds read low",0.859
same,normalized growth,"locus YHR027C, strain rpn1, active compounds read low",0.947
same,normalized growth,"locus YHR030C, strain SLT2, active compounds read low",0.92
same,normalized growth,"locus YHR079C, strain IRE1 (second series), active compounds read low",0.888 (active)
same,normalized growth,"locus YHR094C, strain hxt1, active compounds read low",0.879 (active)
same,normalized growth,"locus YHR129C, strain ARP1, active compounds read low",0.916 (active)
same,normalized growth,"locus YHR142W, strain chs7, active compounds read low",0.735 (active)
same,normalized growth,"locus YHR200W, strain rpn10, active compounds read low",0.869 (active)
same,normalized growth,"locus YIL066C, strain RNR3, active compounds read low",0.939
same,normalized growth,"locus YIL073C, strain SPO22, active compounds read low",0.921
same,normalized growth,"locus YIL125W, strain kgd1, active compounds read low",0.715 (active)
same,normalized growth,"locus YIR030C, strain dcg1, active compounds read low",0.878 (active)
same,normalized growth,"locus YJL092W, strain hpr5, active compounds read low",0.928
same,normalized growth,"locus YJL095W, strain BCK1 (second series), active compounds read low",0.948
same,normalized growth,"locus YJL095W, strain BCK1, active compounds read low",0.888
same,normalized growth,"locus YJL115W, strain asf1, active compounds read low",0.958
same,normalized growth,"locus YJL129C, strain trk1, active compounds read low",0.815 (active)
same,normalized growth,"locus YJL134W, strain LCB3, active compounds read low",0.909 (active)
same,normalized growth,"locus YJL154C, strain vps35, active compounds read low",0.952
same,normalized growth,"locus YJL164C, strain tpk1, active compounds read low",0.923
same,normalized growth,"locus YJL166W, strain qcr8, active compounds read low",0.893 (active)
same,normalized growth,"locus YJL168C, strain set2, active compounds read low",0.872 (active)
same,normalized growth,"locus YJL187C, strain SWE1 (second series), active compounds read low",0.906
same,normalized growth,"locus YJL187C, strain SWE1, active compounds read low",0.951
same,normalized growth,"locus YJR043C, strain POL32, active compounds read low",0.941
same,normalized growth,"locus YJR075W, strain HOC1, active compounds read low",0.904
same,normalized growth,"locus YKL009W, strain mrt4, active compounds read low",0.452 (active)
same,normalized growth,"locus YKL068W, active compounds read low",0.797 (active)
same,normalized growth,"locus YKL085W, strain MDH1 (second series), active compounds read low",0.667 (active)
same,normalized growth,"locus YKL085W, strain MDH1, active compounds read low",0.667 (active)
same,normalized growth,"locus YKL160W, strain elf1, active compounds read low",0.913
same,normalized growth,"locus YKL190W, strain CNB1, active compounds read low",0.945
same,normalized growth,"locus YKR001C, strain vps1, active compounds read low",0.83 (active)
same,normalized growth,"locus YKR026C, strain gcn3, active compounds read low",0.934
same,normalized growth,"locus YKR091W, strain srl3, active compounds read low",0.965
same,normalized growth,"locus YLL001W, strain dnm1, active compounds read low",0.951
same,normalized growth,"locus YLL026W, active compounds read low",0.955
same,normalized growth,"locus YLL041C, strain sdh2, active compounds read low",0.957
same,normalized growth,"locus YLR027C, strain aat2, active compounds read low",0.957
same,normalized growth,"locus YLR039C, strain RIC1, active compounds read low",0.815
same,normalized growth,"locus YLR058C, strain SHM2, active compounds read low",0.915
same,normalized growth,"locus YLR102C, strain apc9, active compounds read low",0.881 (active)
same,normalized growth,"locus YLR221C, strain rsa3, active compounds read low",0.895 (active)
same,normalized growth,"locus YLR258W, strain gsy2, active compounds read low",0.948
same,normalized growth,"locus YLR262C, strain YPT6 (second series), active compounds read low",0.821 (active)
same,normalized growth,"locus YLR262C, strain YPT6, active compounds read low",0.861
same,normalized growth,"locus YLR268W, strain sec22, active compounds read low",0.906
same,normalized growth,"locus YLR320W, strain mms22, active compounds read low",0.785 (active)
same,normalized growth,"locus YLR330W, strain CHS5, active compounds read low",0.896 (active)
same,normalized growth,"locus YLR342W, strain FKS1 (second series), active compounds read low",0.911
same,normalized growth,"locus YLR342W, strain FKS1, active compounds read low",0.916
same,normalized growth,"locus YLR357W, strain rsc2, active compounds read low",0.869
same,normalized growth,"locus YLR370C, strain arc18, active compounds read low",0.941
same,normalized growth,"locus YLR371W, strain rom2, active compounds read low",0.898 (active)
same,normalized growth,"locus YLR384C, strain iki3, active compounds read low",0.944
same,normalized growth,"locus YLR418C, strain cdc73, active compounds read low",0.814 (active)
same,normalized growth,"locus YML016C, strain PPZ1, active compounds read low",0.91 (active)
same,normalized growth,"locus YML032C, strain rad52, active compounds read low",0.908
same,normalized growth,"locus YML120C, strain ndi1, active compounds read low",0.963
same,normalized growth,"locus YML124C, strain tub3, active compounds read low",0.867 (active)
same,normalized growth,"locus YMR058W, strain fet3, active compounds read low",0.916
same,normalized growth,"locus YMR078C, strain ctf18, active compounds read low",0.839 (active)
same,normalized growth,"locus YMR125W, strain sto1, active compounds read low",0.953
same,normalized growth,"locus YMR129W, active compounds read low",0.952
same,normalized growth,"locus YMR205C, strain PFK2, active compounds read low",0.844 (active)
same,normalized growth,"locus YMR223W, strain ubp8, active compounds read low",0.9 (active)
same,normalized growth,"locus YMR231W, strain pep5, active compounds read low",0.969
same,normalized growth,"locus YMR263W, strain SAP30, active compounds read low",0.893
same,normalized growth,"locus YMR307W, strain GAS1, active compounds read low",0.791
same,normalized growth,"locus YNL067W, strain RPL9B, active compounds read low",0.93
same,normalized growth,"locus YNL071W, strain lat1, active compounds read low",0.734 (active)
same,normalized growth,"locus YNL128W, strain TEP1, active compounds read low",0.941
same,normalized growth,"locus YNL209W, strain ssb2, active compounds read low",0.971
same,normalized growth,"locus YNL233W, strain BNI4, active compounds read low",0.901
same,normalized growth,"locus YNL248C, strain rpa49, active compounds read low",0.919
same,normalized growth,"locus YNL250W, strain rad50, active compounds read low",0.767 (active)
same,normalized growth,"locus YNL271C, strain bni1, active compounds read low",0.794 (active)
same,normalized growth,"locus YNL298W, strain CLA4, active compounds read low",0.538 (active)
same,normalized growth,"locus YNL307C, strain MCK1, active compounds read low",0.848 (active)
same,normalized growth,"locus YNL322C, strain KRE1 (second series), active compounds read low",0.946
same,normalized growth,"locus YNR049C, strain mso1, active compounds read low",0.943
same,normalized growth,"locus YNR052C, strain pop2, active compounds read low",0.908 (active)
same,normalized growth,"locus YOL012C, strain htz1",1.5
same,normalized growth,"locus YOL147C, strain pex11, active compounds read low",0.872 (active)
same,normalized growth,"locus YOR001W, strain rrp6, active compounds read low",0.896
same,normalized growth,"locus YOR061W, strain CKA2, active compounds read low",0.912
same,normalized growth,"locus YOR069W, strain VPS5, active compounds read low",0.925 (active)
same,normalized growth,"locus YOR070C, strain gyp1, active compounds read low",0.961
same,normalized growth,"locus YOR080W, strain dia2, active compounds read low",0.965
same,normalized growth,"locus YOR083W, strain WHI5, active compounds read low",0.928
same,normalized growth,"locus YOR106W, strain vam3, active compounds read low",0.917
same,normalized growth,"locus YOR136W, strain idh2, active compounds read low",0.938
same,normalized growth,"locus YOR144C, strain elg1, active compounds read low",0.874 (active)
same,normalized growth,"locus YOR184W, strain ser1, active compounds read low",0.9
same,normalized growth,"locus YOR265W, strain rbl2, active compounds read low",0.96
same,normalized growth,"locus YOR270C, strain vph1, active compounds read low",0.731 (active)
same,normalized growth,"locus YOR290C, strain snf2, active compounds read low",0.797 (active)
same,normalized growth,"locus YOR316C, strain cot1, active compounds read low",0.875 (active)
same,normalized growth,"locus YPL051W, strain arl3, active compounds read low",0.897 (active)
same,normalized growth,"locus YPL078C, strain atp4, active compounds read low",0.905
same,normalized growth,"locus YPL106C, strain sse1, active compounds read low",0.928
same,normalized growth,"locus YPL240C, strain hsp82, active compounds read low",0.95
same,normalized growth,"locus YPR119W, strain clb2, active compounds read low",0.856 (active)
same,normalized growth,"locus YPR141C, strain kar3, active compounds read low",0.802 (active)
same,normalized growth,"locus YPR163C, strain tif3, active compounds read low",0.906 (active)
same,normalized growth,"locus YPR167C, strain met16, active compounds read low",0.873 (active)
same,normalized growth,"strain wtn01, active compounds read low",0.909
